Bioassay records deposited in PubChem BioAssay by The Scripps Research Institute Molecular Screening Center.
Rows were chosen to be rich in hits. Some 1.1% of all compounds tested hit in one or more screens of this group.
HTR5A inv ag: HTR5A inverse agonism, opioid heterodimer counter-screen. P47898. HTR5A cell line, luminescence. inhibition, % at 9.3 µM. 340,000 tested, 0.083% active. AID 504634; in the data active = inhibition mostly above about 23%, no sharp cut-off; inactive = mostly below about 18%;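 also: 0% = cells with DMSO and 100% = no-cell wells with DMSO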
MOR-DOR inv ag: inverse agonist of human OPRM1-OPRD1 heterodimerization | P35372+P41143 | cell-based MOR-DOR heterodimer luminescence, inverse agonism | inhibition, % at 9.3 µM | 340,000 tested, 0.21% active; in the data active = inhibition above about 22%, passing the limit was not always enough;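 also: 0% = cells with DMSO and 100% = wells without cells with DMSO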
OPRM1-OPRD1 ag: agonists of human mu-delta opioid receptor heterodimerization. 340,000 tested, 0.3% active. cells, OPRM1-OPRD1 heterodimerization, luminescence. AID 504326. activation, % at 9.3 µM;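 also: 0% = vehicle-treated cells and 100% = reference agonist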
HTR5A ag: activates human HTR5A in OPRM1-OPRD1 agonist counter-screen; HTR5A agonist assay, luminescence, cell-based; 340,000 tested, 0.61% active; activation, % at 9.3 µM; AID 504692; P47898; in the data active = activation mostly above about 9.5%, no sharp cut-off; inactive = mostly below about 7.6%;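 also: 0% = cells with vehicle only and 100% = reference agonist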
MOR-DOR ag conf: confirmation of human OPRM1-OPRD1 heterodimerization agonists | shares compounds with OPRM1-OPRD1 ag | cells, MOR-DOR heterodimerization, luminescence complementation | activation, % at 9.3 µM | 830 tested, 45% active;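 also: 0% = vehicle-treated cells and 100% = reference agonist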
HTR5A ag counter: counter-screen for OPRM1-OPRD1 agonists: human HTR5A agonism; shares compounds with OPRM1-OPRD1 ag; HTR5A agonist counterscreen, cell luminescence; activation, % at 9.3 µM; 830 tested, 8% active; in the data active = activation above about 17%;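 also: 0% = vehicle-treated cells and 100% = reference agonist response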
* = called active by the depositor; i = inactive; . = not tested or not shown. Rule as the data show it, unless noted: active = activation above about 18%; inactive = the rest.

SMILES	HTR5A inv ag	MOR-DOR inv ag	OPRM1-OPRD1 ag	HTR5A ag	MOR-DOR ag conf	HTR5A ag counter
CCN1C(c2ccccc2)=C(c2ccccc2)S/C1=C/C=C1\SC(=S)N(C)C1=O	-31	-299	48*	11	441*	29*
Cc1ccc(S(=O)(=O)Nc2cccc(C(=O)NCC(c3ccccc3)N(C)C)c2)cc1F (stereo not given)	19	-263	51*	-8	0	0
CCCc1c(C(=O)Nc2ccc(C(F)(F)F)cc2)cnn1-c1ccccc1	-3	-26	5	0	.	.
CCc1c(N)nc(N)nc1Nc1ccccc1C	13	-105	21*	-3	1	5
O=C(Nc1ccccn1)c1cc2cc([N+](=O)[O-])ccc2s1	2	-303	61*	2	31*	4
COc1cc(CNC(C)c2ccccc2)cc(Br)c1OCc1ccc(F)cc1 (stereo not given)	-1	-100	21*	0	16	5
COc1ccc(-n2cnc3cc(C(=O)NCC4CCCO4)ccc32)cc1 (stereo not given)	-8	16	-3	9	.	.
O=C1C(=O)c2ccc(-c3ccccc3)cc2-c2ccccc21	-22	-118	26*	5	0	3
CN(C)C(CNC(=S)Nc1ccccc1)c1cccnc1 (stereo not given)	-28	i	108*	8	103*	1
O=C(OCC(=O)N1CCc2ccccc21)c1ccccc1[N+](=O)[O-]	-10	5	-1	4	.	.
COc1cc2c3nnc(-c4ccc(F)cc4)c-3cn(Cc3ccccc3F)c2cc1OC	-22	-97	19*	6	28*	6
O=C(C1=C[C@H](C2CCCCC2)C[C@H](OCCCCO)O1)N1CCN(Cc2ccccc2)CC1	20	-7	1	-1	.	.
CN(C)C(CNC(=O)Cc1cccc(C(F)(F)F)c1)c1ccccc1 (stereo not given)	-5	i	249*	2	252*	1
COc1ccc2[nH]c3c(N4CCc5ccccc5C4)ncnc3c2c1	-21	-99	20*	10	2	6
O=c1ccc2cc(S(=O)(=O)Nc3ccc(Br)cc3)ccc2o1	5	5	-1	-2	.	.
COc1ccc(-n2c(C)cc(/C=C3\C(=O)NN(c4ccccc4)C3=O)c2C)cc1	7	-4	1	1	.	.
COc1ccc(NC(=O)c2cc(-c3ccco3)nc3ccccc23)cc1	-3	-251	50*	4	22*	20*
O=C(O)CCCCCCCCCCP(=O)(c1ccccc1)c1ccccc1	-2	15	-3	1	.	.
CCOC(=O)C1=C(C)N(CCCCCC(=O)O)C(=O)NC1c1ccccc1OS(=O)(=O)c1ccc(C)cc1 (stereo not given)	-15	-335	57*	6	4	8
Cc1nonc1C(=O)N1CCCC(N2CCN(c3ccc(F)cc3)CC2)C1 (stereo not given)	-7	6	-1	-2	.	.
O=C1c2ccccc2-c2nnc(-c3ccc(O)cc3)cc21	-7	18	-4	-2	.	.
CCCCn1c(SCC(=O)NC2CCCC2)nnc1-c1ccco1	-15	-4	1	-2	.	.
C#CCn1cc(/C=N/Nc2nc3ccccc3[nH]2)c2ccccc21	8	-226	33*	-3	1	4
CCN(c1ccccc1)S(=O)(=O)c1cc(C(=O)NCC(c2ccc(OC)cc2)N(C)C)ccc1C (stereo not given)	-16	-107	20*	4	6	2
COc1ccc2c(c1)c(N=NC(N)=S)c(O)n2CC(=O)c1ccccc1	-29	-110	19*	7	15	8
Cn1cc(C(=O)C(=O)NCCc2ccccc2)c2ccccc21	9	9	-2	-2	.	.
CCOC(=O)Cc1cc(OC)c(OC)cc1Cc1cc(OC)c(OC)cc1CC(=O)OCC	-15	8	-2	-2	.	.
COc1ccc(CCNS(=O)(=O)c2ccc([N+](=O)[O-])cc2)cc1OC	1	-12	3	0	.	.
CCOc1ccc(NC(=S)Nc2ccc3nsnc3c2)cc1	12	-138	22*	4	6	3
